The whole screen tested about 330,000 compounds, of which about 1,500 (0.45%) were called active. No stated cut-off is given here; in the data, active means inhibition above about 45% (passing the limit was not always enough); inconclusive means no clear call, values can overlap the other calls. The list comes from a sample in which actives are over-represented; it also holds similar structures and randomly drawn compounds.

Chain of Ubiquitin-conjugating enzyme E2 N (Homo sapiens) (P61088 whole entry, looked up): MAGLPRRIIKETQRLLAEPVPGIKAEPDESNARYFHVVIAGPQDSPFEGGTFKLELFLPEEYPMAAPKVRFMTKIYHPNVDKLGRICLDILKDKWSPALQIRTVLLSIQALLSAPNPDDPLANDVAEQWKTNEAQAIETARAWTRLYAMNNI

This assay concerns the target Ubiquitin-conjugating enzyme E2 N (Homo sapiens) (UniProt P61088). The experiment in a line: UBC13 polyubiquitin chain formation inhibitors, primary screen, biochemical, TR-FRET, uHTS (AID 485273). The note with it: at 20 µM, stronger effect = higher value. (In general: TR-FRET usually uses a lanthanide donor and a delayed reading to cut background.)
As usually defined, the inhibition is the relative decrease from the control value, in per cent. Take `Cc1ncc(CO)c(/C=N/NC(=O)c2cccc(S(=O)(=O)N3CCCC3)c2)c1O`: the inhibition is 52.7% (active).
Next, `CCOCCCNS(=O)(=O)Cc1ccccc1`: -13.7% (inactive); `Cc1cc(C)c(S(=O)(=O)c2ccccc2)c(OC(=O)c2c(F)cccc2Cl)n1`: 2.7% (inactive); `COc1cc(NC(=O)c2ccc(CNc3c(N4CCCC4)c(=O)c3=O)cc2)cc(OC)c1OC`: -3.8% (inactive).
Then `COc1ccc(S(=O)(=O)N2CCN(CC(=O)NCC3(N4CCOCC4)CCCCC3)CC2)cc1`, with -8.4% (inactive).
Next, `CCC1CCC/C1=N\NC(=O)c1ccc(Cl)cc1` (configuration not stated): 6.6% (inactive); `CNc1nc(Nc2ccc(C)c(Cl)c2)nc(N)c1[N+](=O)[O-]`: 9.3% (inactive); `CC(C)Cc1oc(C(=O)O)cc1CN`: -1.6% (inactive).
As for `Cn1cc(Cl)c(C(=O)NNC(=S)Nc2cccc(Cl)c2)n1`, the inhibition is -10.5% (inactive).
Then `Cn1c(C(=O)NCCCN2CCN(c3cccc(Cl)c3)CC2)cc2c(=O)n(C)c3ccccc3c21`, with 49.9% (active).
As for `OC(CNCCc1ccc(Cl)cc1Cl)COc1ccccc1` (configuration not stated), the inhibition is 23% (inactive).
Next, `CCCCCCCCCCOC(=O)Cn1c(COc2cccc(OC)c2)[n+](C)c2ccccc21`: 58.1% (active); `COCc1cc(=O)[nH]c2cc(NC(=O)C(F)(F)F)c(C)cc12`: 8.5% (inactive).
Then `Cc1cccc(N2CCN(C(C)C(=O)N3CCc4ccccc43)CC2)c1C` (configuration not stated), with -1.5% (inactive); and `C#CCOCCOCCOCCNc1nc(N2CCN(C(=O)C(Cc3ccc(O)cc3)n3cc(C(N)CC(C)C)nn3)CC2)nc(N2CCN(C(=O)C(Cc3ccc(O)cc3)n3cc(C(N)C(C)CC)nn3)CC2)n1` (configuration not stated), with 45.5% (active).
Next, `O=S(=O)(Cc1cc(Sc2ccccc2)nc(-c2ccccc2)n1)c1ccccc1`: -3.4% (inactive).
As for `C#CCOCCOCCOCCNc1nc(N2CCN(C(=O)Cn3cc(CCCCN)nn3)CC2)nc(N2CCN(C(=O)[C@H](CCCCN)n3cc(CCC(=O)O)nn3)CC2)n1`, the inhibition was 3.6% (inactive).
Then `C=CCn1c(=S)sc2c(=O)[nH]c(C)nc21`, with -13.8% (inactive).
Next, `CC(=O)NC(=S)NNC(=O)c1ccc(Br)cc1`: 79.4% (active).
On to `OCC1(CCOc2ccccc2)CCN(Cc2cn[nH]c2-c2ccccc2)CC1`, for which the inhibition is 2.5% (inactive).
Then `O=C(COc1ccc2ccc(=O)oc2c1)NCC(O)c1ccccc1` (configuration not stated), with 4.2% (inactive); and `COc1ccccc1N1CCN(C(=O)c2cc(=O)c3cc(C)cc(C)c3o2)CC1`, with -5.8% (inactive); and `O=C(O)CCn1c(SCc2cc(=O)n3ccccc3n2)nc2ccsc2c1=O`, with -6.3% (inactive).
Then `CCOc1ccc(-n2c(N)c(C(=O)NCC3CCCO3)sc2=S)cc1` (configuration not stated), with 3.2% (inactive); and `O=C(Nc1ccccc1N1CCOCC1)c1ccc(OCc2cscn2)cc1`, with 0.6% (inactive).
Next, `CCOc1ccccc1N1CN(Cc2ccccc2)CNC1=S`: -1.7% (inactive); `O=C(c1ccc[nH]c1=S)N1CCN(S(=O)(=O)c2ccc(Br)cc2Cl)CC1`: 1.2% (inactive).
With `CCCC1C(=O)N2C(N(C)C)=Nc3ccc(C)cc3N2C1=O` (configuration not stated), the inhibition is -21% (inactive).
Consider `Cc1ccccc1C(=O)OC1OC(=O)C(Cl)=C1Nc1ccccc1` (configuration not stated), for which the inhibition is 78% (active).
Then `C=CCNC(=O)/C(=C\c1cccc([N+](=O)[O-])c1)NC(=O)c1ccccc1`, with 5.9% (inactive); and `CCOC(=O)c1nnn(-c2nonc2OC)c1-c1ccccc1`, with 1% (inactive); and `CC1CN(C(=O)CCC(=O)NC2CCN(Cc3ccccc3)CC2)c2ccccc2O1` (configuration not stated), with 4.7% (inactive).
Then `O=C(CNC(=O)Cc1ccccc1)NCC(=O)OCC(=O)c1ccccc1Cl`, with 12% (inactive); and `COc1cccc(NC(=O)CN(C)C(=O)c2cc(C3CC3)nn2-c2ccccc2)c1`, with -2.2% (inactive).
In the case of `COc1ccc(C(F)(F)F)cc1N/C=C\c1nnnn1-c1ccc(C)cc1`, the inhibition is 4.1% (inactive).
With `C#CCOCCOCCOCCNc1nc(N2CCN(C(=O)[C@H](CCC(=O)O)n3cc(C(N)CO)nn3)CC2)nc(N2CCN(C(=O)[C@H](CCCCN)n3cc(C(N)[C@H](C)CC)nn3)CC2)n1` (some centres not stated), the inhibition was 5.8% (inactive).
Next, `C=C1c2c(Cl)ccc(O)c2C(O)=C2C(=O)[C@]3(O)C(O)=C(C(N)=O)C(=O)[C@@H](N(C)C)[C@@H]3[C@@H](O)C12` (some centres not stated): 57.1% (active); `Cc1nc(N2CCOCC2)c2c(C)c(C(=O)Nc3ccc(C(F)(F)F)cc3)sc2n1`: 5.6% (inactive).
Then `CCOC(=O)[C@@H]1[C@H]2COc3cc(OC)ccc3[C@H]2N2C(=O)N(c3ccc(F)cc3)C(=O)[C@]12C`, with 53.6% (active); and `CC(OC(=O)CNC(=O)c1ccco1)C(=O)Nc1ccc(Cl)cn1` (configuration not stated), with -3.2% (inactive).
On to `COc1ccc(C(CNC(=O)c2ccc(S(=O)(=O)Nc3ccccc3C)cc2)N2CCOCC2)cc1` (configuration not stated), for which the inhibition is -1.4% (inactive).
Then `O/N=C(\C[n+]1ccccc1)c1ccc(Br)cc1`, with -4.7% (inactive); and `CC(=O)NCCNC(=O)c1cc(-c2cccc3ccccc23)nc2ccccc12`, with 8.4% (inactive); and `Cc1cccc(CNS(=O)(=O)c2ccc(-c3cnc(C4CC4)o3)cc2)c1`, with -0.4% (inactive).
For the compound `OC(CNCC1CCCO1)Cn1c2ccc(Br)cc2c2cc(Br)ccc21` (configuration not stated), the inhibition was 57.5% (active).
Then `C=CCSC1=C(C#N)C(c2cc(Br)c(O)c(OC)c2)CC(=O)N1` (configuration not stated), with 1.6% (inactive); and `Cn1c(CCC(=O)OCC(=O)NCc2ccccc2Cl)nc(=O)c2ccccc21`, with 2.8% (inactive).
Next, `COc1ccccc1C(=O)N(C1=NC(C)CS1)c1ccc(Cl)cc1` (configuration not stated): 1.5% (inactive); `CCOC(=O)CNC(=O)CN1C(=O)CCSc2ccccc21`: 8.8% (inactive); `S=C(Cc1ccc(Cl)cc1)N1CCOCC1`: 4.3% (inactive).
Next, `O=C(COC(=O)Cn1cnc2ccccc2c1=O)NCc1ccccc1Cl`: 45.4% (active).
With `CC(C)C[C@H](CO)Nc1nc(N(C)c2cccc(Cl)c2)c2ncn(C(C)C)c2n1`, the inhibition is 24.1% (inactive).
Next, `CN1CCC(CN)(N2CCN(c3ccccc3)CC2)CC1`: 57.8% (active); `Cc1nnc(SC(C)C(=O)Nc2ccc(S(=O)(=O)NC3CCCCC3)cc2)s1` (configuration not stated): -0.1% (inactive); `O=C(CSc1n[nH]c(-c2cccnc2)n1)Nc1ccnc2ccccc12`: 21.1% (inactive).
Then `CCN(CC)S(=O)(=O)c1cc(C(=O)Nc2ccccn2)ccc1C`, with -8.9% (inactive); and `Cc1cc([N+](=O)[O-])c(NC2CCCCC2)c([N+](=O)[O-])c1`, with -28.1% (inactive); and `N[C@@H](Cc1ccccc1)C(=O)N1CCC(C(=O)NCC(=O)Nc2ccc(F)cc2)CC1`, with -7.5% (inactive).
Then `COc1ccc(N2CCN(C(=O)CNC(=O)c3ccc(C(C)(C)C)cc3)CC2)cc1`, with 12.3% (inactive).
On to `c1ccc(C2CNCc3c2ccc2ccccc32)cc1` (configuration not stated), for which the inhibition is 21.7% (inactive).
Then `CC(C)NC(=O)C(=O)NCCCOC(C)C`, with -2.8% (inactive); and `Cc1ccc(NC2=C(Cl)C(=O)OC2OC(=O)c2ccccc2C)cc1` (configuration not stated), with 53.9% (active); and `CCCC[C@@H]1CN=C(N)N1CCCC`, with -4.4% (inactive).
Then `COc1ccc(CNC(=O)C2CCN(S(=O)(=O)c3ccc(SC)cc3)CC2)cc1`, with 6.2% (inactive); and `CC(C)(C)c1cc2cccnc2n1Cc1cccc(F)c1`, with 11.4% (inactive); and `O=C1C(=O)N(c2ccccc2)c2ccccc21`, with -10.7% (inactive).
Next, `O=C(Nc1nnc(-c2ccccc2)o1)c1cc(-c2cccs2)nc2ccccc12`: -31.4% (inactive); `COc1ccc(-c2nnc3ccc(SCc4ccccc4)nn23)cc1`: 49.1% (active).
On to `O=C(NCc1csc(-c2cccs2)n1)C1CC1`, for which the inhibition was -1.3% (inactive).
`COc1ccc(S(=O)(=O)NNC(=O)Nc2ccc(C)cc2)c(OC)c1`: the inhibition is -8.1% (inactive).
Then `COc1ccccc1N(C)S(=O)(=O)c1ccc(Cl)c(C(=O)N2CCC(C(N)=O)CC2)c1`, with 1.7% (inactive); and `O=C(NCCCN1CCOCC1)c1ccc2c(c1)N(Cc1cccc(F)c1)C(=O)c1ccccc1S2`, with 13.3% (inactive).
Next, `CC(=O)c1ccc(S(=O)(=O)Nc2ccc(C(=O)NCC(c3ccccc3)N(C)C)cc2)cc1` (configuration not stated): 1.5% (inactive); `NC(N)=Nc1nc(-c2ccccc2)c2cc(Cl)ccc2n1`: 51.4% (active).
Then `CCCCCCCCCCOC(=O)Cn1c(COc2ccc(C)cc2)[n+](C)c2ccccc21`, with 44.2% (inactive); and `O=C(COC(=O)/C=C/c1nc2ccccc2s1)Nc1ccccc1Oc1ccccc1`, with -4.1% (inactive); and `Cc1ccc(N(C(=O)c2snc(C(N)=O)c2N)C(C(=O)NCC2CCCO2)c2c[nH]c3ccccc23)cc1` (configuration not stated), with 75% (active).
As to `CCn1cc(C(=O)NCC(=O)NC(C)(C)CO)c(=O)c2cc3c(cc21)OCO3`, the inhibition was 3.5% (inactive).
Next, `CC(=O)c1cccc(NC(=O)C2CCCN2S(=O)(=O)c2cccc3nsnc23)c1` (configuration not stated): -4.7% (inactive); `OCCCNc1nccc(-c2cc(Nc3cccc(Cl)c3)ncn2)n1`: 35.7% (inactive); `CC(=O)N1C(=O)/C(=C2\SC(=S)N(NC(=O)c3ccc(O)cc3)C2=O)c2ccccc21`: -62.3% (inactive).
Next, `COc1cccc(N(C(=O)c2snc(C(N)=O)c2N)C(C(=O)NCC2CCCO2)c2c[nH]c3ccccc23)c1` (configuration not stated): 59.9% (active).
Next, `Cc1cccc(C)c1OCC(O)CN1CCCCC1` (configuration not stated): 11.2% (inactive).
With `O=C(c1ccccc1)N1CCC(CC2CC(c3ccc(Cl)cc3)=NO2)(C(=O)NCC2CCCCC2)CC1` (configuration not stated), the inhibition is 4.7% (inactive).
For `Cc1nc(N2CCN(c3ccccn3)CC2)c2c(C)c(C(=O)Nc3ccc(F)cc3)sc2n1`, the inhibition was 47.4% (active).
Regarding `NC[C@H](Cc1ccccc1)NCCc1cc(C(F)(F)F)cc(C(F)(F)F)c1`, the inhibition was 65.5% (active).
Next, `COc1cc(/C=N/NC(=O)CNC(=O)c2ccncc2)ccc1OC(C)=O`: -6.5% (inactive).

The record behind these values is PubChem BioAssay AID485273 (Sanford-Burnham Center for Chemical Genomics, 2010).
